IDH1 R132H inh – qHTS for Inhibitors of mutant isocitrate dehydrogenase 1 (IDH1): qHTS; Potency, µM (doses to about 76.6 µM), without a hit: at the highest dose activity change, negative = inhibition, most hits filed as inhibitors; IDH1-R132H enzyme, NADPH consumption, diaphorase/resazurin fluorescence; AID 602179, 2012; actives 0.093% (n = 390,000); note: potency is the fitted concentration of half-maximal effect; nearly all actives have a fitted effect of over 65% in size
Target sequence (O75874 whole entry R132H, stated change not applied): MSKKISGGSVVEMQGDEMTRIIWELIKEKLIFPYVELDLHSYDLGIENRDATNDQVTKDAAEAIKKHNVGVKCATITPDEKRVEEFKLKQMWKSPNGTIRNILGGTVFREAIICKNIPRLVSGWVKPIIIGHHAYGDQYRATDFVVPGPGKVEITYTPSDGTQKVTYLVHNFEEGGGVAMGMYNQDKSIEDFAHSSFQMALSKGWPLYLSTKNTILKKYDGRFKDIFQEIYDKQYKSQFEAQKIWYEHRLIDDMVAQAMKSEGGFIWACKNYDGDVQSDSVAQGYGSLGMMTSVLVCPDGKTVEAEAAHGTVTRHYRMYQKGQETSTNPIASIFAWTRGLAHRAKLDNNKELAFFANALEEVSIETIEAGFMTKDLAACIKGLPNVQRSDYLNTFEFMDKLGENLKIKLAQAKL
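IDH1-R132H (0.5 ug/mL dispensed) in pH 7.5 Tris buffer was preincubated 30 min with compound, then given a substrate mix of 0.016 mM NADPH and 2 mM alpha-KG for 80 min at room temperature; remaining NADPH was read by diaphorase/resazurin fluorescence.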
TrxR1 substrate – qHTS Assay for Substrates of Mammalian Selenoprotein Thioredoxin Reductase 1 (TrxR1): qHTS; Thioredoxin reductase 1, cytoplasmic (Rattus norvegicus), O89049; purified TrxR1 substrate turnover, NADPH consumption readout; actives 0.01% (n = 390,000); Potency, µM (highest dose often 114 µM), for inactives: at the highest dose activity change, negative = substrate turnover; AID 588456, 2011; note: potency is the fitted concentration of half-maximal effect; nearly all actives have a fitted effect of over 50% in size
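Rat TrxR1, dispensed at 90 nM, was prereduced with 400 uM NADPH (final) for 5 min at ~22 deg C, then incubated with compound 15 min before 400 uM selenite. A first-read NADPH fluorescence drop versus no-compound background flagged substrates.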
FBPA coupling cs – qHTS Assay for Inhibitors of Fructose-1,6-bisphosphate Aldolase from Giardia Lamblia: Coupling assay counterscreen; coupling enzyme system counterscreen, AmpLite Red fluorescence; activity change, negative = inhibition, % at 58.2 µM, hits read low; actives 0.67% (n = 290,000); in the data active = activity change below about -30%
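First, compound is pin-transferred into glyceraldehyde-3-phosphate coupling-enzyme reagent at 57.5 uM final and held 10 min at RT. Next, substrate, coupling system and AmpLite Red are added. After 20 min RT, fluorescence (525/598 nm) is read.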
TrxR1 inh – qHTS Assay for Inhibitors of Mammalian Selenoprotein Thioredoxin Reductase 1 (TrxR1): qHTS; Potency, µM (titrated, usually from 114 µM), inactives show at the top dose activity change, negative = inhibition, actives largely listed as inhibitors; actives 1% (n = 390,000); Thioredoxin reductase 1, cytoplasmic (Rattus norvegicus), O89049; recombinant rTrxR1, NADPH fluorescence consumption, selenite substrate; note: potency is the fitted concentration of half-maximal effect; nearly all actives have a fitted effect of over 65% in size
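Rat TrxR1 (90 nM in the dispensed reagent) was pre-reduced with 400 uM NADPH for 5 min at room temperature, then incubated with compound for 15 min. After 400 uM selenite was added, NADPH fluorescence (Ex 340/Em 450 nm) was followed for 8 min.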
Eya2 phos inh – qHTS Assay for Inhibitors of the Phosphatase Activity of Eya2; Protein phosphatase EYA2 (Homo sapiens), O00167; recombinant Eya2, OMFP fluorescence dephosphorylation (OMFP is methylfluorescein phosphate); Potency, µM (highest dose often 76.9 µM), inactives show at the highest dose activity, negative = inhibition, hits mostly inhibitors; actives 0.006% (n = 330,000); note: potency is the fitted concentration of half-maximal effect
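Eya2 (0.2 uM) preincubated 10 min at ambient with compound, then OMFP substrate added at 50 uM; 10 min reaction in 50 mM HEPES pH 7.5, 50 mM NaCl, 5 uM MgCl2, 0.05% BSA, 1 mM DTT. Fluorescence read at Ex 485/Em 525 nm.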
The depositor's hits bear a star; ? = inconclusive; / = not tested or not shown; ! = a repeat was not active; [ ] = another dose, or the depositor's remark. This is a sample that favours compounds with a hit; in the whole collection about 1.5% have one here. Unless noted, calls come from the whole dose curve; as a rule, active = well fitted curve in the direction sought with a large enough effect; inconclusive = small, poorly fitted or top-dose-only effect, or another doubt; inactive = no such curve, though single readings can be large; an effect the other way counts as inactive or inconclusive. % is set by controls: 0 for no effect and ±100 for the full control effect.

SMILES	IDH1 R132H inh	TrxR1 substrate	FBPA coupling cs	TrxR1 inh	Eya2 phos inh
CC1CCCC(C)N1C(=O)COC(=O)/C=C/c1ccc(Br)o1 (centres undefined)	8.0%	-10.3%	/	35.5µM*	-9.0%
Cc1cc(=O)n(CCCO)c(O)c1C#N	16.9%	-2.8%[57.1 µM]	-38.3*	-11.6%[57.1 µM]	-1.1%
Cc1cc2ccccc2c[n+]1C1CCCCC1	/	8.8%	/	-2.4%	/
COC(=O)CCC/C=C1/SCC(NC(=O)c2ccccc2)C1O (centres undefined)	-1.6%	-19.1%	-3.5	50.1µM*	/
O=C(Nc1ccccc1)NN(C(=O)CCl)c1ccccc1	-7.3%	6.3%	0.5	7.94µM*	4.7%
Cc1cc(N(C)C)ccc1/C=C/c1ccnc2ccccc12	/	1.4%	/	-1.5%	/
Cc1ccc(-c2csc(NC(=O)c3cccc(C)c3)c2C(=O)O)cc1	21.2%	1.4%[57.1 µM]	/	-7.3%[57.1 µM]	/
CN(C(=O)COc1ccccc1C(=O)Nc1ccccc1)c1ccccc1	/	-4.0%	/	7.1%	/
Cc1ccc(-c2nc3cccc(C)n3c2Nc2ccc(F)cc2)o1	/	108.3%	/	-16.1%	/
O=C(O)c1cccc(NC2=C(N3CCOCC3)C(=O)c3ccccc3C2=O)c1	3.1%	10.6%	-29.0	?	15.6%
COc1ccc(CNC(=O)c2nc(S(=O)(=O)Cc3ccccc3)ncc2Cl)cc1	?	-3.8%	/	3.16µM*!	2.7%
CC(C)Cc1ccc(C(C)CC2=CCC(CN(C)C)C2=O)cc1 (centres undefined)	?	-1.2%	/	44.7µM*	/
CCOc1ccc(S(=O)(=O)Nc2cc(SCC(=O)O)c(O)c3ccccc23)cc1	6.4%	-9.4%	-61.5*	-25.2%	-13.1%
CCN1CCN(c2nc3ccccc3nc2C(C#N)S(=O)(=O)c2ccc(C)cc2)CC1 (centres undefined)	-8.3%	-7.1%	3.4	-10.9%	-4.7%
COc1ccc(-c2nc3ccc(NC(C)=O)cc3c(=O)n2Cc2cccc(Cl)c2)cc1COc1ccc(NC(C)=O)cc1	/	0.4%	/	14.1µM*	/
O=C(/C=C/c1ccco1)NC(=S)Nc1cccc(C(=O)O)c1	10.4%	-2.3%	-1.8	39.8µM*	2.4%
CNC[C@H](O)c1cccc(O)c1	16.9%	13.3%[57.1 µM]	1.1	23.1%[57.1 µM]	2.7%
Cc1ccccc1NC(=O)CSc1ccc(-c2ccco2)nn1	6.3%	-2.5%	-0.6	?	-2.4%
CCOC(=O)c1c(-c2ccc(C)o2)csc1N	-2.8%	0.0%	-29.2	-23.9%	1.2%[15.4 µM]
CN(C)c1ccc(/C=c2\[nH]c(=O)/c(=C\c3ccc(N(C)C)cc3)[nH]c2=O)cc1	/	5.3%[57.1 µM]	/	16.8%[57.1 µM]	/
CC(C)COC(=O)c1ccc2c(c1O)C(=O)c1ccccc1C2=O	8.0%	6.7%[0.457 µM]	-40.9*	3.5%	-8.8%
NC(=O)c1ccc(N=Cc2ccc([N+](=O)[O-])s2)cc1	-0.4%	?	-30.6*	?	-11.0%
O=C(NCc1ccccc1)c1nc(S(=O)(=O)Cc2ccccc2)ncc1Cl	-3.8%	-2.4%	/	2.82µM*!	6.3%
CC(C)N(C(=O)Nc1ccc2nccnc2c1)C(C)C	2.3%	41.1%	-39.5*	31.0%[57.1 µM]	4.9%
Cc1ccccc1OCCOc1ccccc1C=C(C#N)C#N	/	/	0.8	/	-1.0%
SMILES	IDH1 R132H inh	TrxR1 substrate	FBPA coupling cs	TrxR1 inh	Eya2 phos inh
COc1cccc(C2=Nn3c(nnc3-c3cc(OC)cc(OC)c3)SC2)c1	/	/	-0.3	/	/
C=CCNC(=O)c1cnn2c1NC(=C)C=C2C	/	98.9%	/	29.6%	/
COC(=O)CCC/C=C1/SCC(NC(=O)c2ccccc2)C1NC(C)=O (centres undefined)	2.8%	-0.5%	1.9	19.6%	-16.1%
O=C1CNC(=O)/C1=C/c1ccccc1	0.0%	-3.8%	0.3	-18.6%	-3.4%
CNc1cc2c(Nc3cccc(Br)c3)ncnc2cn1	/	/	-49.8*	/	/
CN(C1=C(NC(=O)c2ccc(Cl)cc2)C(=O)c2ccccc2C1=O)c1ccccc1	3.9%	-6.4%	-54.6*	5.2%	5.1%
C(=C\c1nc2ccccc2nc1/C=C/c1ccc2c(c1)OCO2)/c1ccc2c(c1)OCO2	/	0.0%	/	3.8%	/
NC(=O)C1CCN(C2=C(Cl)C(=O)c3ccccc3C2=O)CC1	24.6%	-14.7%	-50.7*	1µM*	-12.4%
COc1cc(/C=c2\[nH]c(=O)/c(=C/c3cc(OC)c(OC)c(OC)c3)[nH]c2=O)cc(OC)c1OC	/	3.5%	/	15.0%	/
COC(=O)N1C(=O)[C@@](c2ccccc2)(C2CCCC2)N1C(=O)OC	0.0%	-6.1%	-6.5	8.91µM*	1.2%
Clc1ccc(Sc2cc(Cl)c(Cl)cc2Cl)cc1	/	/	0.3	/	/
Cc1ccccc1CS(=O)(=O)c1nnc([C@H](Cc2ccccc2)NC(=O)OC(C)(C)C)o1	-5.1%	-0.2%	-11.8	0.631µM*	-3.2%
C/C(=N\NC(=S)NCc1ccccc1)c1ccco1	3.9%	-11.9%	0.1	79.4µM*	-6.6%
O=Cc1ccc(Sc2nnc(-c3ccccc3)o2)c([N+](=O)[O-])c1	-3.0%	9.7%	-14.1	5.01µM*	-0.2%
CN(C)Cc1c(C(=O)N/N=C/c2cccc(OCc3c(F)cccc3Cl)c2)nnn1-c1nonc1N	-2.4%	9.4%	/	28.1%	-1.3%
NC(=O)c1sc2nc(-c3ccco3)ccc2c1N	2.8%	6.7%	-0.6	44.7µM*	-16.0%
N[C@@H](CSS(=O)(=O)O)C(=O)O	/	/	-76.5*	/	/
CCOC(=O)CSC1=NC(=O)CS1	-2.2%	0.5%	-1.8	14.1µM*	11.3%
COc1cccc(-c2n[nH]c(=S)n2Cc2ccco2)c1	0.0%	-6.2%	2.4	39.8µM*	4.5%
CCC1CCCCC1	/	/	-1.2	/	/
CC(=O)Nc1ccc(C(=O)/C=C/c2ccco2)cc1	5.1%	-10.8%	-4.9	44.7µM*	0.6%
CC(C)N(CCn1cnc2c([nH]c3ccccc32)c1=O)C(C)C	-1.3%	27.9%	2.4	21.2%	-2.5%
COc1ccc(N(Cc2cc(=O)[nH]c3ccccc23)C(=O)CCl)cc1	-5.2%	6.7%	-0.6	6.31µM*	2.3%
O=C(COC(=O)Cc1ccc(F)cc1)NCc1ccco1	-0.5%	3.5%	1.7	-1.0%	0.8%
COC(=O)c1cc(Nc2cc(C)c3c(O)cccc3n2)cc(C(=O)OC)c1	3.2%	-2.4%	0.4	-5.0%	-21.7%
COc1ccc2c(c1O)C(=O)c1ccccc1C2=O	/	/	5.9	/	-1.4%

High-throughput results from PubChem BioAssay.
